Bioassay records: PubChem BioAssay, several laboratories
In the library only some 3.9% were active in any assay of this set; here they are far more common.
DUSP3 inh – blocks human VHR1 dual specificity phosphatase | P51452 | inhibition, % at 13.3 µM | AID 1654 | recombinant VHR phosphatase, pNPP absorbance | 290,000 compounds, 0.52% hits; in the data active means inhibition above about 50%
Target sequence (P51452 whole entry, looked up): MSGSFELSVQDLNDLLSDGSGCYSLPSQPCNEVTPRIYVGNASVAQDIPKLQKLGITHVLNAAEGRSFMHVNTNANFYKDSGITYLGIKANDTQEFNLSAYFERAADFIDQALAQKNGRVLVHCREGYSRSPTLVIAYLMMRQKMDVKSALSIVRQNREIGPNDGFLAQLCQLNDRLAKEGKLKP
Anthrax LF inh2 – inhibitors of Bacillus anthracis lethal factor protease; P15917; multiplex microsphere protease cleavage assay, LF; inhibition, % at 10 µM; 360,000 compounds, 0.12% hits; AID 588501; further: plate controls were buffer without enzyme for full effect and enzyme alone for no effect
3CLpro inhibitor – SARS-CoV 3CLpro protease inhibition; P0C6X7; recombinant SARS-CoV 3CLpro, quenched FRET peptide cleavage; inhibition, % at 6 µM; 290,000 compounds, 0.14% hits; in the data active means inhibition above about 12%
BoNT-A LC inh2 – BoNT A light chain protease inhibition; multiplex microsphere protease substrate cleavage, flow cytometry; inhibition, % at 10 µM; 360,000 compounds, 0.17% hits; AID 588499; further: plate controls were buffer without enzyme for full effect and enzyme alone for no effect
BoNT F protease – BoNT F light chain protease inhibition; Multiplex microsphere protease cleavage assay, flow cytometry; inhibition, % at 10 µM; 360,000 compounds, 0.22% hits; AID 588497; in the data active means inhibition above about 35%, passing the limit was not always enough; inconclusive means no clear call, values can overlap the other calls; further: plate controls were buffer without enzyme for full effect and enzyme alone for no effect
Autofluor counter – flagged as autofluorescent in microsphere protease counterscreen; fluorescence intensity (test concentration not listed); AID 624483; 360,000 compounds, 3.1% hits; compound autofluorescence counterscreen, microsphere flow cytometry; hits give high values; in the data active means fluorescence intensity above about 16000; inconclusive means no clear call, values can overlap the other calls
The depositor's hits bear a star; ? = inconclusive; / = no result shown. Unless noted, no stated cut-off is given here; in the data, active means inhibition above about 30%; inconclusive means no clear call, values can overlap the other calls; inactive means below that.

SMILES	DUSP3 inh	Anthrax LF inh2	3CLpro inhibitor	BoNT-A LC inh2	BoNT F protease	Autofluor counter
CCOC(=O)N1CCN(CC(=O)Nc2nc3ccc(OC)cc3s2)CC1	-6.1	11.7	6.9	-1.6	?	4307
COc1cc2c(cc1OC)/C(=C/C(=O)c1ccc(OC)c([N+](=O)[O-])c1)NCC2	14.8	-0.1	-0.7	-2.8	-24.5	4099
Clc1ccc(-c2noc(COc3ccccc3)n2)cc1	37.4	-3.4	-1.6	2.2	0.6	22341*
C=CCN(c1ccc(C(=O)NCCc2ccccc2)cc1)S(C)(=O)=O	-2.5	1.2	-1.4	1.4	-0.2	16236*
CS(=O)(=O)N1N=C(c2ccccc2)CC1c1ccc2nccnc2c1 (stereo not given)	-9.9	1.3	2.8	3.3	9.5	10220
COCC(=O)NCCc1ccc(S(N)(=O)=O)cc1	-5.4	5.9	-0.2	-0.6	-16.2	9174
COc1ccccc1C#CC1=CC(=O)C[C@H](c2ccc(F)cc2)C1	/	-1.8	/	0.5	0.0	3523
CC(=O)N1CCN(c2ccccc2NC(=O)Cc2ccc(Cl)cc2)CC1	-5.2	-3.9	1.4	1.0	-4.1	4258
COc1ccc(NC(=O)Nc2ccc(F)cc2F)c(C)c1	-5.5	0.4	1.0	?	-0.2	21747*
CC(=O)NCCc1nc2cc(NC(=O)COc3ccc(C)cc3)ccc2n1C	25.5	2.0	-1.6	1.5	10.9	3756
COc1ccc(CC(NC(C)=O)C(=O)N2CCN(C(=O)Nc3ccc(Cl)cc3)CC2)cc1OC (stereo not given)	18.8	-7.6	1.4	1.3	-1.0	22516*
O=C(O)c1ccc(NC(=S)NC(NC(=O)c2ccco2)C(Cl)(Cl)Cl)cc1 (stereo not given)	-4.2	-5.3	-2.9	-3.8	-9.2	25206*
COCCNC(=O)CCCCCn1c(=S)[nH]c2ccccc2c1=O	36.7	2.2	-1.7	?	0.9	22614*
CCOP(=O)(OCC)C(Cc1ccc(OC)c(OC)c1)N=C(c1ccccc1)c1ccccc1 (stereo not given)	/	0.5	/	-0.3	-0.5	5246
Cc1cc(NS(=O)(=O)c2ccc(NC(=O)c3oc4ccccc4c3C)cc2)no1	-14.7	2.7	3.9	0.3	-0.6	22342*
O=C(NCc1ccc(F)cc1)c1cc(C2CCCN(S(=O)(=O)c3ccccc3)C2)on1 (stereo not given)	/	-5.3	/	-0.7	-1.5	4057
COc1ccc(/C(O)=C2\C(=O)C(=O)N(CCN3CCOCC3)C2c2ccccc2OC)cc1 (stereo not given)	7.6	1.1	4.8	0.4	-0.3	2432
Cc1cc2nc(-c3cccc(Br)c3)c(Cc3ccccc3)n2c(C)c1Br	/	-2.2	/	0.9	-8.6	6229
CC(=O)c1cccc(NC(=O)CSCc2ccccc2)c1	7.1	0.0	-2.1	0.2	-2.7	16402*
CCOc1cc(C2c3c(n[nH]c3C)C(=O)N2c2ccc(Br)cc2)ccc1O (stereo not given)	-13.3	-6.6	1.9	0.1	50.7*	3428
Nc1ccc(C(=O)Nc2nc3ccccc3s2)cc1	19.3	3.1	3.2	0.4	-8.4	5494
Cc1nc(Nc2cccc(O)c2)c2c3c(sc2n1)CCC3	15.0	1.5	1.2	-1.6	-6.1	5481
CCN(CC1CCCO1)C(=O)CCc1nnc(CCc2ccccc2OC)o1 (stereo not given)	26.5	8.5	-2.9	0.0	-0.4	5193
CCN1C(=O)C(CC(=O)NCc2ccc(Cl)cc2)N(CC)C1=O (stereo not given)	-13.2	-0.2	2.0	-1.1	-1.2	20390*
COc1ccc(OC)c(NC(=S)N2CCN(C/C=C/c3ccccc3)CC2)c1	19.9	0.4	0.5	0.6	8.9	4115
SMILES	DUSP3 inh	Anthrax LF inh2	3CLpro inhibitor	BoNT-A LC inh2	BoNT F protease	Autofluor counter
Cc1ccc([N+](=O)[O-])cc1Nc1nc(N2CCCC2)nc(N2CCCC2)n1	13.9	-5.5	0.4	0.9	27.3	3096
CCOc1ccc(NC(=O)CN(C)C2=NS(=O)(=O)c3ccccc32)cc1	/	-8.7	/	-0.2	-4.7	3955
O=S(=O)(NC1CCCC1)c1ccc(F)cc1F	/	-6.9	/	-0.7	0.0	3918
CCCCn1c(SCC(=O)N2CCCCC2)nc2cc(S(N)(=O)=O)ccc21	-0.9	-0.9	0.7	-0.4	-1.3	19717*
COc1cccc(OC)c1C(=O)Nc1ccc(S(=O)(=O)Nc2ncccn2)cc1	-3.8	/	-1.8	/	/	/
COCCNC(=O)C1(C)CCCN(C(=O)c2cc(C)oc2C)C1 (stereo not given)	/	-6.8	/	-0.5	6.1	2829
CCOC(=O)c1ccc(S(=O)(=O)N2CCN(CCc3ccncc3)CC2)cc1	/	-1.6	/	-0.4	-8.1	2963
CCCCC(=O)Nc1ncc2c(n1)CC(C)(C)CC2=O	15.1	-1.2	-2.6	0.0	2.2	2364
Cc1ccc(SCc2nc3ccccc3n2CC(=O)Nc2ccccc2)cc1	27.0	3.1	-5.0	2.3	13.0	10066
CCOC(=O)C(=O)Nc1ccccc1C(=O)Nc1ccc(OC)cc1	-4.6	-18.3	4.3	7.5	11.9	19641*
O=C(N/N=C/c1cccc(Cl)c1Cl)Nc1ccccc1	-5.3	-3.6	-0.5	-0.3	4.2	11180
CCC(=O)Nc1ccc(S(=O)(=O)Nc2cccc(C)c2)cc1OC	-5.7	0.0	-0.1	-1.7	-3.1	23804*
CC(C)(C)Cc1nc(-c2ccc(Cl)cc2)no1	15.2	0.7	3.5	-5.4	-8.8	21458*
Cc1ccc(S(=O)(=O)c2nc(/C=C/c3ccccc3)oc2N2CCC(C(N)=O)CC2)cc1	/	-3.2	/	-0.1	-6.8	3015
COc1ccccc1OCCNC1CCCC1	23.2	2.7	2.4	0.4	1.9	21707*
Cc1cc(C)n2c(NC3CCCCC3)c(CC(C)C)nc2n1	/	-0.4	/	-0.4	-4.2	5480
Cc1ccc2cccc(OC(=O)N3CCCC3)c2n1	-2.0	1.7	2.5	-8.9	-9.5	22325*
CCCn1nnc(NC(=O)c2cc3ccccc3o2)n1	7.2	0.9	-0.7	-1.2	-13.3	11525
O=c1cc(C(F)(F)F)nc(-c2ccccc2)[nH]1	21.1	-1.1	3.8	?	1.8	21831*
COc1ccc(CCNc2nc(Cl)nc(NC(C)(C)CO)n2)cc1OC	12.2	-3.8	1.5	-1.1	?	4070
CCC(c1nnnn1C(C)(C)CC)N(CCCN1CCOCC1)Cc1cc2cccc(C)c2[nH]c1=O (stereo not given)	30.3	-1.7	-5.4	0.4	3.8	11071
Cc1ccc(S(=O)(=O)N2CCc3ccccc3CC2)cc1	/	-9.2	/	0.1	-1.9	3583
